Each structure is given as a SMILES string. Hit rate of the full screen: of about 50,000 compounds, about 800 (1.6%) showed an effect of 50% or more. The sample holds strong results, similar compounds and a random draw of the others, so the mix is not that of the screen.

Bcl-2-like protein 10 (Homo sapiens), sequence (Q9HD36 whole entry, looked up): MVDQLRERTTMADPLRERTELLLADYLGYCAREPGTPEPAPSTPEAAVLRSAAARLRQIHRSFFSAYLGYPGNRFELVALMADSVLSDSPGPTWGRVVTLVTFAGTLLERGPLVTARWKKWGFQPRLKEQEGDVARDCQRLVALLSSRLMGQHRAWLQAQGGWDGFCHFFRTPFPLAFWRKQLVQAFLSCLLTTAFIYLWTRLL

The test addresses Bcl-2-like protein 10 (Homo sapiens) (UniProt Q9HD36). Description: Phenotype converters, Bcl-B/TR3 peptide binding displacement, primary biochemical FP (AID 1240).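 Further: 0% = Bcl-B with tracer peptide and DMSO and 100% = tracer peptide lacking Bcl-B.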 The settings on record: GST-Bcl-B / FITC-TR3 peptide fluorescence polarization; stronger effect = higher value; compound at 3.75 mg/L.
In the case of `COC(=O)COc1ccc2c(=O)c(Oc3ccc(C(C)(C)C)cc3)coc2c1`, the displacement was determined as 8%.

Take `COc1ccccc1N1C(=O)NC(=O)/C(=C\c2cc3ccccc3n2C)C1=O`: the displacement is 165%.

In the case of `Cc1ccc(-c2noc(COc3ccc4ccccc4c3)n2)cc1`, the displacement worked out at 11%.

`CCN(CC)c1ccc(/C=C(\C#N)c2nn(CCO)c(N)c2C#N)cc1`: the displacement was 68.2%.

Regarding `O=C1/C(=C\c2ccc(-c3ccccc3Cl)o2)SC(=S)N1Cc1ccccc1`, the displacement is 10%.

On to `COc1ccc(/C=C2N=C(/C=C/c3ccccc3)OC/2=O)cc1`, for which the displacement was 88.6%.

As for `COC(=O)c1cccc(-n2c(C)cc(/C=C3\SC(NC(C)=O)=NC3=O)c2C)c1`, the displacement stood at 1.1%.

For `O=C1NC(=O)N(c2ccccc2)C(=O)/C1=C\c1ccc(-c2ccc([N+](=O)[O-])cc2)o1`, the displacement amounted to 130%.

As for `CCCCOc1ccc(C=C2C(=O)N(C)C(=O)N(C)C2=O)cc1`, the displacement came to 8.8%.

On to `COc1cc(/C=C2\C=C(c3ccc(C)cc3)OC2=O)ccc1OC(C)=O`, for which the displacement was 59.2%.

As for `Cc1cc(Cl)ccc1OCC(=O)Nc1sc(C)c(C)c1C(N)=O`, the displacement came to 79.1%.

Take `Cc1c(Cc2ccccc2)sc(NC(=O)c2ccc([N+](=O)[O-])cc2)c1C(N)=O`: the displacement was found to be 65.7%.

Turning to `O=C1C2CCCCC2C(=O)N1CC(=O)N1c2ccccc2Sc2ccc(C(F)(F)F)cc21` (stereo unspecified), the displacement came out at -14.3%.

In the case of `CCOc1cc(/C=C2\SC(=S)N(Cc3ccco3)C2=O)ccc1O`, the displacement came out at -18.8%.

Turning to `N#C/C(=C/c1ccc(C#N)cc1)C(=O)Nc1cccc(Br)c1`, the displacement turned out to be -8.5%.

On to `CCCOc1ccc(/C=C2N=C(/C=C/c3ccccc3)OC/2=O)cc1OC`, for which the displacement came to 166%.

As for `O=C(CCCN1C(=O)c2cccc3cccc(c23)C1=O)OC/C=C/c1ccccc1`, the displacement was 6.6%.

Turning to `Cc1c(-c2nc(-c3ccncc3)no2)cccc1[N+](=O)[O-]`, the displacement worked out at 0.7%.

For the compound `O=C1/C(=C\Nc2ccc3c(c2)OCO3)CCc2ccccc21`, the displacement came out at 48.1%.

With `COc1ccc(N(CC(=O)Nc2ccccc2C)S(C)(=O)=O)cc1Cl`, the displacement stood at -10.4%.

`O=C1c2cccc([N+](=O)[O-])c2C(=O)N1c1ccncc1`: the displacement is -2.3%.

In the case of `COc1ccc(/C=C2/Sc3ccccc3C2=O)cc1[N+](=O)[O-]`, the displacement was -5.3%.

As for `Cc1ccc(/C=C(\C#N)c2nn(-c3ccccc3)c(N)c2C#N)cc1`, the displacement is 2.5%.

Turning to `COc1ccc(/C=C2/Sc3ccccc3C2=O)cc1Br`, the displacement stood at 116%.

`CCOc1ccccc1NC1=CC(=O)CC(c2ccccc2)C1` (stereo unspecified): the displacement was -8.1%.

Turning to `O=C1/C(=C\c2ccc(N3N=C(c4ccccc4)CC3c3ccccc3)cc2)SC(=S)N1C1CCS(=O)(=O)C1` (stereo unspecified), the displacement was -14.9%.

Regarding `O=C(O)c1ccc(-c2ccc(OC(F)(F)F)cc2)o1`, the displacement turned out to be -7.6%.

`Cc1ccc(C=Nc2ccc(F)cc2)o1`: the displacement was 4.1%.

Consider `Cc1cc(C)c(S(=O)(=O)NCC2CCCO2)c(C)c1` (stereo unspecified), for which the displacement is -8%.

As to `COc1cccc(C2C(C(=O)Nc3ccccc3)=C(C)N=c3s/c(=C\c4c[nH]c5ccccc45)c(=O)n32)c1` (stereo unspecified), the displacement came out at 113%.

For `COc1ccc2c(c1OC)C(=O)OC2Nc1cccc(F)c1` (stereo unspecified), the displacement stood at -0.4%.

Turning to `CC(=O)Nc1ccccc1NC(=O)c1ccc(Cl)cc1`, the displacement was 11.4%.

Take `O=C(CC1S/C(=N\N=C\c2ccccc2)NC1=O)Nc1ccc(C(=O)O)cc1` (stereo unspecified): the displacement came to 69.5%.

Consider `Cc1cc(N2C(=O)NC(=O)/C(=C\c3ccc(N4CCOCC4)o3)C2=O)ccc1Br`, for which the displacement was -33.9%.

As to `Cc1cc2nc(-c3ccc(NC(=O)COc4ccccc4[N+](=O)[O-])cc3)oc2cc1C`, the displacement came to -0.7%.

With `Cc1ccc(N2C(=O)c3ccc(C(=O)Nc4cccc(C)c4C)cc3C2=O)c(C)c1`, the displacement stood at 6.6%.

Turning to `COc1ccc(Cl)cc1N(CC(=O)N1CCCCC1)S(=O)(=O)c1ccc(C)c([N+](=O)[O-])c1`, the displacement was found to be 2.3%.

Turning to `COc1ccc(-c2nc(NC(=O)c3ccccc3F)sc2-c2ccc([N+](=O)[O-])cc2)cc1`, the displacement is 13.6%.

Consider `O=C(CN1C(=O)CCC1=O)NCCc1ccccc1`, for which the displacement was -5.5%.

As for `CCOC(=O)c1c(NC(=O)C2CCCO2)sc(C(=O)N(CC)CC)c1C` (stereo unspecified), the displacement is -4%.

On to `CCc1ccc(OCC(=O)Nc2ccc(O)c(-c3nc4cc(C)ccc4o3)c2)cc1`, for which the displacement is 7.4%.

As for `O=c1c2c3c(sc2[nH]c(=S)n1-c1ccccc1)-c1ccccc1CC3`, the displacement worked out at 102%.

Take `O=C1NC(=O)C(=Cc2ccc(-c3cccc(Br)c3)o2)C(=O)N1`: the displacement was determined as 81.1%.

On to `O=[N+]([O-])c1cnc(-c2ccccc2)nc1`, for which the displacement is -3.2%.

For `Cc1cc(C)cc(OCC(=O)N2CCN(c3ccc([N+](=O)[O-])cc3)CC2)c1`, the displacement is -3.5%.

On to `Cc1ccc(C(=O)Nc2ccc(C(=O)O)cc2)cc1S(=O)(=O)NC1CCCCC1`, for which the displacement came to -11.1%.

Consider `CC1=C(C(=O)OC2CCCC2)C(c2ccc(Cl)cc2)NC(=O)N1` (stereo unspecified), for which the displacement stood at 7.3%.

With `O=C(NCc1ccccn1)C(=O)Nc1ccccc1F`, the displacement was -20.9%.

As for `Cc1ccc(NS(=O)(=O)c2ccc([N+](=O)[O-])cc2)cc1`, the displacement amounted to 15.1%.

For the compound `CCCCOc1ccc(C=O)cc1OCC`, the displacement was -7.3%.

Take `Cc1ccc(/C=C/C(=O)Nc2ccc(C)c([N+](=O)[O-])c2)o1`: the displacement is 62%.

As to `Cc1cc(Nc2ccc3c(c2)n(C)c(=O)n3C)n2c(nc3ccccc32)c1C#N`, the displacement stood at 22.5%.

As to `CCOP(=O)(OCC)C(OC(N)=O)c1ccc([N+](=O)[O-])cc1` (stereo unspecified), the displacement stood at -9.1%.

As to `Cc1ccc(-c2noc(-c3cccc([N+](=O)[O-])c3C)n2)cc1`, the displacement is 6.9%.

As for `O=C(Cn1cc(/C=C2\SC(=S)NC2=O)c2ccccc21)Nc1ccccc1`, the displacement is -11.9%.

In the case of `Cn1nnnc1SCC(=O)Nc1ccccc1`, the displacement was found to be 4.1%.

For the compound `CC(=O)Nc1cccc(NC(=O)c2cccc(I)c2)c1`, the displacement is -1.5%.

Turning to `CC1(O)c2ccccc2C(=O)N1Cc1ccccc1` (stereo unspecified), the displacement is 12.6%.

Turning to `Cc1no[n+]([O-])c1COc1cccc(/C=C2\SC(=S)NC2=O)c1`, the displacement was -27.6%.

For `CCCCOC(=O)c1sc2nc(N)c(C#N)c(-c3ccc(OC)c(OC)c3)c2c1N`, the displacement came out at 167%.

Regarding `COc1cc(OC)cc(C(=O)Nc2cc(-c3nc4cc(Cl)ccc4o3)ccc2C)c1`, the displacement came to 110%.

For the compound `COc1ccc(C/C(N)=N/OC(=O)c2cccs2)cc1`, the displacement is 8.1%.

Regarding `O=C(c1cccc(F)c1)N1CCN(C(=O)c2cccc(Cl)c2)CC1`, the displacement is -18.6%.

Turning to `Cc1ccc2oc(-c3cc(N)ccc3O)nc2c1`, the displacement was 5.4%.

For the compound `C=CCN1C(=O)/C(=C\c2ccc(-c3cccc(Cl)c3)o2)SC1=S`, the displacement is 1.4%.

Regarding `CCCCOc1ccc(N2C(=O)c3cccc4cccc(c34)C2=O)cc1`, the displacement was 0.2%.

With `Cc1cccc(N2C(=O)CC(SC(=N)N3N=C(c4cccs4)CC3c3ccc(Br)cc3)C2=O)c1` (stereo unspecified), the displacement is 5.6%.

For the compound `Cn1cc(C=C2C(=O)NC(=S)NC2=O)c2ccccc21`, the displacement was 8.8%.

As for `Cc1ccc(OCCNc2cc(Cl)ccc2[N+](=O)[O-])cc1C`, the displacement is 0.6%.

`COc1ccc(-c2cc(C(F)(F)F)n3nc(C(N)=O)c(Cl)c3n2)cc1OC`: the displacement is 33.4%.

Consider `O=C(Nc1cccc(-c2nc3cc(Cl)ccc3o2)c1)c1cccc([N+](=O)[O-])c1`, for which the displacement amounted to -3.3%.

Regarding `COc1ccc(C(=O)N2CCN(c3cccc(C)c3C)CC2)c(OC)c1`, the displacement is -4.4%.

As to `CCN1C(=O)c2cccc3c(NC(=O)c4ccc(C(=O)c5ccccc5)cc4)ccc1c23`, the displacement was 101%.

Regarding `CC(=O)Nc1ccc(Nc2nc3ccccc3nc2NS(=O)(=O)c2ccc(Cl)cc2)cc1`, the displacement was -12.5%.

`CN1CCN(C(=O)CCN2C(=O)/C(=C/c3cccs3)SC2=S)CC1`: the displacement was 0.2%.

Take `COc1cccc(C(=O)Nc2ccc(-c3nc4ccccc4o3)c(O)c2)c1`: the displacement was found to be -23.2%.

With `O=[N+]([O-])c1ccccc1S(=O)(=O)NCc1ccc2c(c1)OCO2`, the displacement was determined as -3.4%.

On to `COc1ccc(C2CC(C(F)(F)F)n3ncc(C(=O)Nc4ccc(F)cc4F)c3N2)cc1OC` (stereo unspecified), for which the displacement is -1.7%.

For the compound `O=C(NCC1CCCO1)c1ccc(S(=O)(=O)N2CCCCC2)cc1` (stereo unspecified), the displacement was determined as -4.5%.

Turning to `CCOC(=O)C1=CN(c2ccc(OCC)cc2)C=C(C(=O)OCC)C1c1ccccc1F`, the displacement turned out to be -12.6%.

As to `O=C(O)CCCN1C(=O)/C(=C\c2cccc(O)c2)SC1=S`, the displacement is 0.6%.

For `C=CCN1C(=O)/C(=C\c2ccc(-c3ccc([N+](=O)[O-])cc3Cl)o2)C(=O)NC1=S`, the displacement was 21%.

Turning to `COc1cccc(C2C(C(=O)Nc3ccccc3)=C(C)N=c3s/c(=C\c4ccc(O)cc4)c(=O)n32)c1` (stereo unspecified), the displacement is -6.7%.

As to `O=S(=O)(Nc1ccc(SC(F)F)cc1)c1cccc2cccnc12`, the displacement came out at 1.7%.

Turning to `Cc1ccccc1OCC(=O)Nc1ccc(I)cc1Cl`, the displacement was 9.5%.

Take `COc1ccc(C(=O)/C=C/Nc2ccccc2F)cc1`: the displacement was found to be 5.6%.

As to `C=CCOc1ccc(/C=C2/C(=O)NC(=O)N(c3ccc(C)cc3)C2=O)cc1OCC`, the displacement was -2.8%.

With `Cc1ccsc1/C=C(/C#N)c1nc(-c2ccc(Cl)cc2)cs1`, the displacement is 81.1%.

With `CN(C)c1ccc(N/C(N)=N/c2nc(C(F)(F)F)cc(=O)[nH]2)cc1`, the displacement was -5.8%.

With `COC(=O)c1c(NC(=O)Nc2ccc(Cl)c(Cl)c2)sc2c1CCC2`, the displacement came out at 11.8%.

Take `CCOC(=O)C1=C(C)N=c2s/c(=C\c3ccccn3)c(=O)n2C1c1ccc(OC)c(OC)c1` (stereo unspecified): the displacement was found to be 42.1%.

For `Nc1nnc(SCC(=O)N2c3ccccc3Sc3ccccc32)s1`, the displacement is -2%.

Take `O=C1NC(=S)N/C1=C\c1ccccc1`: the displacement was 0.7%.

Consider `Cc1oc2c(CN3CC4(C)CC3CC(C)(C)C4)c(O)ccc2c(=O)c1-c1nc2ccccc2s1` (stereo unspecified), for which the displacement came to 11.2%.

`Cc1ccccc1NC(=O)CN(c1ccc(Oc2ccccc2)cc1)S(C)(=O)=O`: the displacement was 1.7%.

In the case of `O=C(/C=C/c1ccc(F)cc1)NC(=S)NCc1ccco1`, the displacement was 18.2%.

On to `N#C/C(=C\c1ccc(C(=O)O)cc1)C(=O)NCC1CCCO1` (stereo unspecified), for which the displacement is 0%.

Take `O=C(/C=C/c1ccc(-c2cccc([N+](=O)[O-])c2)o1)Nc1ccc(Cl)cc1`: the displacement was 4.5%.

As for `Cn1c(=O)c(N)c2c3c(cccc31)C(=O)c1ccccc1-2`, the displacement stood at 154%.

As for `O=C(Nc1nc(-c2ccc([N+](=O)[O-])cc2)cs1)c1ccc(Cl)cc1`, the displacement was 8.7%.

In the case of `Cc1cccc(N2C(=O)/C(=C/c3cc(C)n(C)c3C)C(=O)NC2=S)c1C`, the displacement amounted to 111%.

For `CCOC(=O)C1=C(C)NC(=O)CC1c1ccccc1I` (stereo unspecified), the displacement was -10.7%.

For `O=[N+]([O-])c1cccc(S(=O)(=O)N2CCc3ccccc3C2)c1`, the displacement amounted to 0%.

As to `O=c1c2ccccc2nc(SCc2ccccc2)n1Cc1ccccc1`, the displacement stood at -0.7%.

As for `C/C(O)=C/c1nc2ccc([N+](=O)[O-])cc2nc1/C=C(/C)O`, the displacement was 17.3%.

Regarding `COc1ccc(/C=C2/N=C(c3ccc(C)cc3)OC2=O)cc1Br`, the displacement is 127%.

As to `Cc1ccc(/C=C2\SC(=S)N(CCC(=O)Nc3nccs3)C2=O)cc1`, the displacement is 19.4%.

In the case of `Cc1ccc(N2C(=O)/C(=C/c3cc(C)n(C)c3C)C(=O)NC2=S)cc1`, the displacement was determined as 97%.

Turning to `O=C(Nc1cccc(C(F)(F)F)c1)c1nn2c(c1Br)NC(c1cccs1)CC2C(F)(F)F` (stereo unspecified), the displacement was found to be 4.5%.

Regarding `O=C(c1ccccc1)N1CCN(CCCc2ccccc2)CC1`, the displacement was determined as -9.4%.

For `CCc1nnc(NC(=O)C2CCCC2)s1`, the displacement turned out to be -7.8%.

Source of the values: PubChem BioAssay AID1240 (Sanford-Burnham Center for Chemical Genomics, 2008).
